From PubChem BioAssay (EPA / NIEHS)
Inconclusive results are not listed. Activity calls are given as the source filed them. How the source made its calls: active means hit-call score of the fitted dose curve at least 0.9, where 1 is the maximum; inconclusive means response in the unintended direction; inactive means score below 0.9.

Each compound was assayed on ABC Transporter (ABCB11), ABCB11 (gene 8647) (assay: CLD_ABCB11_48hr: CellzDirect (CLD) Gene Expression Assay for ABC Transporter (ABCB11) at 48 hours (AID 2283697)).
Description: CLD_48hr is a cell-based, multiplexed-readout assay that uses hepatocyte, a human liver primary cell, with measurements taken at 48 hours after chemical dosing in a 96-well plate.CLD_ABCB11_48hr is one of 16 assay component(s) measured or calculated from the CLD_48hr assay. It is designed to make measurements of mRNA induction, a form of inducible reporter, as detected with chemiluminescence signals by Quantitative Nuclease Protection Assay (qNPA) technology.Data from the assay component CLD_ABCB11_48hr was analyzed at the endpoint, CLD_ABCB11_48hr, in the positive analysis fitting direction relative to DMSO as the negative control and baseline of activity. Using a type of inducible reporter, gain-of-signal activity can be used to understand changes in the reporter gene as they relate to the gene ABCB11. Furthermore, this assay endpoint can be referred to as a primary readout. To generalize the intended target to other relatable targets, this assay endpoint is annotated to the transporter intended target family, where subfamily is ABC transporter.
Human hepatocyte cultures were treated daily for two consecutive days with fresh dosing solutions containing appropriate concentrations of the 320 ToxCast chemicals (chemical identities were blinded to CellzDirect and other ToxCast collaborators), vehicle control (0.2% DMSO), and positive control inducers as summarized in Table 1. Due to the large number of treatment groups and chemicals examined, the ToxCast chemicals were divided into two groups (spanning two independent cultures of hepatocytes from separate donor preparations (Hu778: ToxCast plates 1 and 2; Hu776: ToxCast plates 3 and 4). Each preparation of human hepatocyte cultures was treated with respective vehicle control, medium only control, set of six positive controls/reference chemicals for the five hepatic receptor pathways, and a subset of eight of the ToxCast chemicals (indoxacarb, pyrithiobac-sodium, norflurazon, cyhalofop-butyl, methomyl, thiram, acetochlor, and propiconazole). These replicate data, coupled with internal replicates designed within the blinded ToxCast chemical library, provided additional data to evaluate interindividual differences between hepatocyte preparations and their potential impact on chemical profiles.Cell morphology and integrity were evaluated using phase-contrast microscopy as an indicator of hepatocyte cell health (Tyson & Green, 1987). Cultures for each treatment group (i.e., media, vehicle [0.2% DMSO], positive control inducers [multiple concentrations], and the ToxCast chemicals [multiple concentrations]) were observed and cell morphology was assessed relative to vehicle control cultures at each harvest time point (0, 6, 24, or 48 h). […] Images were evaluated at the conclusion of the study to assess changes in cell integrity and account for the effects of chemical exposure on uncharacteristic changes in concentration-dependent gene expression profiles. The results from these determinations of apparent cytotoxicity were annotated (yes/no) alongside the corresponding qNPA data for reference.At the conclusion of each treatment period, hepatocyte cultures (96-well) were washed with 1 volume of HBSS, lysed by addition of 25 ul ArrayPlate lysis buffer (HTG, Tucson, AZ), and 70 ul/well of Denaturation Oil, denatured by incubation at 95C for 10 min, and frozen at approximately -70C until analysis by nuclease protection assay (qNPA) (Roberts et al., 2007). For qNPA analysis, cell lysates were thawed at 50C for approximately 30 min, qNPA probes were added, and samples were incubated at 95C for 10 min to begin the detection process by denaturing the target RNA, dissociating the duplexes and secondary structure hybridization. At the conclusion of the hybridization period, S1 nuclease reagent was added to each sample to digest all nonprotected nucleotides at 50C for 60-90 min. […]

Compound	outcome	AC50
CCOP(=S)(OCC)Oc1ccc2c(C)c(Cl)c(=O)oc2c1	inactive	
C[N+]1(C)CCCCC1	inactive	
C=C(C)[C@H]1Cc2c(ccc3c2O[C@@H]2COc4cc(OC)c(OC)cc4[C@@H]2C3=O)O1		3.73 µM (active)
CCCCOC(=O)c1ccccc1C(=O)O	inactive	
CCOC(=O)CC(SP(=O)(OC)OC)C(=O)OCC (configuration not stated)	inactive	
CCCCSP(=O)(SCCCC)SCCCC	inactive	
CN(C)C(=O)Nc1cccc(C(F)(F)F)c1	inactive	
CC(C)=CC1C(C(=O)OCN2C(=O)C3=C(CCCC3)C2=O)C1(C)C (configuration not stated)	inactive	
COc1cccc(C(=O)NN(C(=O)c2cc(C)cc(C)c2)C(C)(C)C)c1C	inactive	
COP(=O)(OC)C(O)C(Cl)(Cl)Cl (configuration not stated)	inactive	
O=c1ccc(=O)[nH][nH]1	inactive	
CN(C)[C@@H]1C(=O)C(C(N)=O)=C(O)[C@@]2(O)C(=O)C3=C(O)c4c(O)cccc4[C@@](C)(O)[C@H]3[C@H](O)[C@@H]12	inactive	
CC(COc1ccc(Oc2ccccc2)cc1)Oc1ccccn1 (configuration not stated)	inactive	
N#CSCSC#N	inactive	
CCCOc1nn(C(=O)NS(=O)(=O)c2ccccc2C(=O)OC)c(=O)n1C	inactive	
CCOP(=S)(Oc1cnc(C(C)(C)C)nc1)OC(C)C (configuration not stated)	inactive	
CN(C)NC(=O)CCC(=O)O	inactive	
CC1=NNC(=O)N(/N=C/c2cccnc2)C1	inactive	
CCCCOC(=O)[C@@H](C)Oc1ccc(Oc2ccc(C#N)cc2F)cc1	inactive	
CCOP(=O)(SC(C)CC)N1CCSC1=O (configuration not stated)	inactive	
CC[C@H](C)[C@H]1O[C@]2(C=C[C@@H]1C)C[C@@H]1C[C@@H](C/C=C(\C)[C@@H](O[C@H]3C[C@H](OC)[C@@H](O[C@H]4C[C@H](OC)[C@@H](NC)[C@H](C)O4)[C@H](C)O3)[C@@H](C)/C=C/C=C3\CO[C@@H]4[C@H](O)C(C)=C[C@@H](C(=O)O1)[C@]34O)O2	inactive	
COP(=O)(NC(C)=O)SC (configuration not stated)	inactive	
CCOP(=O)(OCC)Oc1cc(C)nc(C(C)C)n1	inactive	
COc1cc(OC)nc(Sc2cccc(Cl)c2C(=O)O)n1	inactive	
CCC(=NOC/C=C/Cl)C1=C(O)CC(C2CCOCC2)CC1=O (configuration not stated)	inactive	
CCCSP(=O)(OCC)Oc1ccc(Br)cc1Cl (configuration not stated)	inactive	
COP(=O)(OC)SCn1c(=O)oc2cc(Cl)cnc21	inactive	
